The nature of test [1]: Viability qHTS for spleen associated tyrosine kinase inhibitor (SYKi) naive MV4-11 cells (AID 1963823). Note: nearly all actives have a fitted effect of over 40% in size. The procedure, abridged: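 Luminescence from CellTiter-Glo, developed 10 min at room temperature, gave viability of MV4-11 cells never exposed to SYK inhibitor. Cells (500/well) had been incubated with compounds for 72 hr under standard culture conditions.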
Test [2] in a line: Viability qHTS for spleen associated tyrosine kinase inhibitor (SYKi) drug resistant MV4-11 cells (AID 1963824). Note: nearly all actives have a fitted effect of over 35% in size. An outline of the steps:
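SYK inhibitor-resistant MV4-11 AML cells, 500 per well, added to predispensed compounds and incubated 72 hr at 37 C, 5% CO2. Viability measured by CellTiter-Glo luminescence after 10 min at room temperature.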

Test [3] is described as follows: Quantitative highthroughput screen to assess conditional lethalithy of NOMO1 cells grown in RPMI1640 with untreated serum (RPMI+s) (AID 1963876). Note: nearly all actives have a fitted effect of over 35% in size. The procedure, abridged: (§1)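 Each medium arm—HPLM with 10% dialyzed FBS, or RPMI1640 with 5 mM glucose and 10% untreated or dialyzed FBS—was screened against an 11-point, 3-fold compound titration for 48 h at 37 °C, with CellTiter-Glo luminescence as endpoint.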

Test [4] in a line: Quantitative highthroughput screen to assess conditional lethalithy of NOMO1 cells grown in RPMI1640 with dialyzed fetal bovine serum (RPMI+ds) (AID 1963877). For Viability: series mostly up to about 46 µM. Note: nearly all actives have a fitted effect of over 30% in size. An outline of the steps:
as §1

Test [5] in a line: Quantitative highthroughput screen to assess conditional lethalithy of NOMO1 cells grown in Human Plasma-Like Medium with dialyzed fetal bovine serum (HPLM+ds) (AID 1963878). Note: nearly all actives have a fitted effect of over 35% in size. An outline of the steps: as §1
Test [6] can be described thus: Quantitative highthroughput screen to assess conditional lethalithy of P12 Ichikawa cells grown in Human Plasma-Like Medium with dialyzed fetal bovine serum (HPLM+ds) (AID 1963879). For Viability: series mostly up to about 46 µM. Note: nearly all actives have a fitted effect of over 35% in size. The following applies: Potency: viability. The procedure, abridged:
as §1

Test [7] can be described thus: Quantitative highthroughput screen to assess conditional lethalithy of P12 Ichikawa cells grown in RPMI1640 with dialyzed fetal bovine serum (RPMI+ds) (AID 1963880). Note: nearly all actives have a fitted effect of over 35% in size. The settings on record: Potency: P12-Ichikawa viability. An outline of the steps:
as §1

Test [8] can be described thus: Quantitative highthroughput screen to assess conditional lethalithy of P12 Ichikawa cells grown in RPMI1640 with untreated serum (RPMI+s) (AID 1963881). For Viability: series mostly up to about 46 µM. Note: nearly all actives have a fitted effect of over 35% in size. The following applies: Potency: viability. The procedure, abridged:
as §1

Test [9] in a line: Quantitative highthroughput screen to assess conditional lethalithy of SEM cells grown in Human Plasma-Like Medium with dialyzed fetal bovine serum (HPLM+ds) (AID 1963882). For Viability: series mostly up to about 46 µM. Note: nearly all actives have a fitted effect of over 35% in size. An outline of the steps:
as §1

A short description of test [10]: Quantitative highthroughput screen to assess conditional lethalithy of SEM cells grown in RPMI1640 with unreated serum (RPMI+s) (AID 1963883). Note: nearly all actives have a fitted effect of over 35% in size. An outline of the steps:
as §1

Test [11] is described as follows: Quantitative highthroughput screen to assess conditional lethalithy of SEM cells grown in RPMI1640 with dialyzed fetal bovine serum (RPMI+ds) (AID 1963884). For Viability: series mostly up to about 46 µM. Note: nearly all actives have a fitted effect of over 35% in size. The procedure, abridged: as §1
The nature of test [12]: Cellular viability qHTS for adrenocortical cancer (ACC) cell line SW-13 (AID 1963989). Note: nearly all actives have a fitted effect of over 65% in size. The settings on record: SW-13 ACC cells viability, CellTiter-Glo, 48 h; activity (max response): hits give low values. An outline of the steps: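 SW-13 cells in ITS-supplemented serum-free DMEM were plated overnight, then exposed for 48 h at 37C to compound titrations (up to 46 uM final). Viability was read by CellTiter-Glo luminescence; four-parameter logistic fits gave IC50 and efficacy.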

Test [13] is described as follows: Cellular viability qHTS for adrenocortical cancer (ACC) cell line NCI-H295R (AID 1963990). Note: nearly all actives have a fitted effect of over 60% in size. An outline of the steps: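 Luminescent ATP read-out (CellTiter-Glo, 20 min RT) after 48 h drug exposure of NCI-H295R cells; a titration up to 46 uM final. Data normalized to doxorubicin (100% inhibition) and DMSO (0%); 4-parameter fit gives IC50, max response.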

The results in this text go back to PubChem BioAssay (NCATS).

“And” between values parts separate entries of the source, which are not always exact repeats. Equal values may be shown once. Inconclusive results are not listed. The source made the active and inactive calls. Calls come from the whole dose curve; as a rule, active = well fitted curve in the direction sought with a large enough effect; inconclusive = small, poorly fitted or top-dose-only effect, or another doubt; inactive = no such curve, though single readings can be large; an effect the other way counts as inactive or inconclusive.
Potency is the fitted concentration of half-maximal effect.

For the compound `COc1ccc(Cn2ccc3ccc(C(=O)NO)cc32)cc1`, the Potency is 14.8 µM (active) in [1]; 20.6 µM (active) and 18.6 µM (active) in [2]. Further, the Potency entry in [3] was “inactive”.

With `CCOc1cc2c(c(F)c1OCC)C(=N)N(CC(=O)c1cc(N3CCOCC3)c(OC)c(C(C)(C)C)c1)C2`, the Potency is 9.2 µM (active) in [1]; 18.4 µM (active) and 4.68 µM (active) in test [2]. Further, the Potency result in test [3], in test [4], in test [5], in test [6], in [7] and in test [8] was “inactive” each time.

Turning to `COc1ccc(C2CC(c3ccccc3)=NN2c2ccc(S(N)(=O)=O)cc2)cc1` (stereo not drawn), the Potency was 20.9 µM (active) in test [1]; 18.6 µM (active) in [2]; 4.18 µM (active) in [3]; 4.18 µM (active) in test [4]; 2.64 µM (active) in test [5]; 6.62 µM (active) in test [6]. Besides, the Potency was 3.72 µM (active) in test [7]; 4.18 µM (active) in test [8]; 2.35 µM (active) in test [9]; 1.18 µM (active) in test [10]; 1.66 µM (active) in test [11].

As for `Nc1ncnc2c1ncn2[C@H]1CCCO1`, the Potency entry in [1] and in [2] was “inactive” each time.

With `O=C(O)CC1(O)C(=O)Nc2ccccc21` (stereo not drawn), in test [1], the Potency is 9.43 µM (active). The Potency result in [2] was “inactive”.

On to `N[C@@]1(C(=O)O)CS(=O)(=O)[C@H]2[C@H](C(=O)O)[C@H]21`, for which the Potency entry in test [1], in [2], in [3], in test [4], in test [5] and in test [6] was “inactive” in each case. For the same compound, the Potency entry in [7] is “inactive”.

As to `C=C1CC[C@@H]2[C@](C)(CO)[C@H](O)CC[C@@]2(C)[C@@H]1/C=C/C1=CCOC1=O`, the Potency entry in test [1] and in [2] was “inactive” each time.

Take `COC(=O)C1=C(C)NC(C)=C(C(=O)OCCCN2CCC(c3ccccc3)(c3ccccc3)CC2)C1c1cccc([N+](=O)[O-])c1` (stereo not drawn): the Potency in test [1] was 4.68 µM (active) and 8.41 µM (active); in test [2], 4.68 µM (active) and 7.5 µM (active); in test [12], 5.62 µM (active) and 13 µM (active); in [13], 7.08 µM (active) and 8.2 µM (active). Further, the Potency entry in test [3], in test [4], in test [5], in test [6], in [7] and in test [8] was “inactive” each time. Further, the Potency result in [9], in test [10] and in test [11] was “inactive” throughout.
